Experimental data reported in PubChem BioAssay AID1458 (National Center for Advancing Translational Sciences (NCATS), 2008).
Values joined by “and” are separate entries in the source; they are usually repeats but may differ in a detail not shown here. Equal values may be shown once. The campaign covered roughly 210,000 compounds. About 5,900 (2.8%) were called active. Roughly 5% stayed inconclusive and do not appear here. Shown is part of a subset that was picked to be rich in actives. Values without a mark were called inactive. Calls come from the whole dose curve; as a rule, active = well fitted activation curve with a large enough effect; inconclusive = small, poorly fitted or top-dose-only effect; inactive = no such curve, though single readings can be large or run the other way.

Test: qHTS Assay for Enhancers of SMN2 Splice Variant Expression; note: nearly all actives have a fitted effect of over 55% in size; for activity change, positive = activation: % of control where 0% means no effect
Conditions: HEK293 SMN2-luciferase splicing reporter, luminescence, 30-36 h; series mostly up to 46.1 µM; activity change, positive = activation: at the top concentration
Procedure, shortened: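 HEK293 cells carry an SMN2 minigene-luciferase reporter in which exon 7 inclusion puts luciferase in frame. Cells were seeded at 2000 cells/well, attached for 10-12 hours, then exposed to compounds for 30-36 hours at 37C before ONE-Glo luminescence.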
Potency is the fitted concentration of half-maximal effect.

SMILES | activity change, positive = activation | Potency
CCN(CC)c1ccc(C2C(C(N)=O)=C(C)Nc3nc(SCc4ccccc4)nn32)cc1 (stereo unspecified) | 7.44% | –
COc1cc(Nc2nc(-c3ccc(OC)c(OC)c3)nc3ccccc23)cc(OC)c1 | -30% | –
O=C(Nc1cccc(NC(=O)c2ccco2)c1)c1cnccn1 | 2.47% | –
Cn1nc(-c2ccccc2)c(-c2ccccc2)c(C(=O)Nc2ccc(S(N)(=O)=O)cc2)c1=O | 8.83% | –
COc1ccc(-c2nn3c(-c4ccccc4)nnc3s2)cc1OC | -2.56% | –
Cc1ccc(NC(=O)CN2C(=O)CC(C)Sc3ccccc32)c(C)c1 (stereo unspecified) | -2.75% | –
Cc1cc(C)cc(OCC(=O)Nc2ccc(S(=O)(=O)Nc3ccccn3)cc2)c1 | -4.75% | –
Cc1ccc(C(=O)Nc2ccc(C(=O)O)cc2)cc1S(=O)(=O)Nc1ccccc1 | -7.6% | –
CCCn1c(C)cc(/C=C(\C#N)C(=O)OCC(=O)Nc2cc(OC)c(OC)c(OC)c2)c1C | – | 14.1 µM (active)
CC(C)C(=O)Nc1ccc(C(=O)NNC(=O)c2cccs2)cc1 | 15.1% | –
CCOC(=O)c1nn(-c2cccc(C)c2)cc1C(=O)c1ccccc1 | – | 10 µM (active)
COc1ccc(N2CCN(C(=O)CSc3ncnc4c3cnn4-c3ccc(OC)cc3)CC2)cc1 | -25.5% | –
O=C(Cc1ccccc1)NNC(=O)C1CCN(c2ncccn2)CC1 | 4.38% | –
Cc1nc2nc(SCC(=O)N(Cc3ccccc3)C(C)C)nn2c(C)c1Cc1ccccc1Cl | -19.2% | –
O=C(NCCCO)c1nn(-c2ccc(Cl)cc2)nc1CO | -6.62% | –
O=C(NNC(=S)Nc1ccc(Br)cc1Cl)c1ccco1 | – | 12.6 µM (active)
CCC(=O)N1N=C(c2ccc(OC)cc2)CC1c1cn(-c2ccccc2)nc1-c1cccs1 (stereo unspecified) | -8.72% | –
COc1ccc(CNC(=O)c2ccc(NC(=O)N3CC4CCCN4c4ccccc43)cc2)cc1 (stereo unspecified) | -6.58% | –
COc1cccc2c1cc1c(=O)n(CC(=O)N3CCN(c4ccccc4)CC3)nc(C)n12 | -9.99% | –
CCOC(=O)c1ccccc1NC(=O)c1nn(-c2ccc(OC)c(Cl)c2)c(=O)c2c1c1ccccc1n2C | -6.12% | –
Cc1cc(C)nc(NS(=O)(=O)c2ccc(NC(=O)c3cc(=O)c4ccc(C)c(C)c4o3)cc2)n1 | 2.53% | –
CC1=Nc2cc(C(=O)N3CCC(C)CC3)ccc2Sc2ccc(Cl)cc21 | -32.5% | –
Cc1ccc(Nc2nnc(SCC(=O)c3cc4ccccc4o3)s2)cc1C | – | 12.6 µM (active)
CCOC(=O)c1cc2c(=O)n3ccccc3nc2n(CC2CCCO2)c1=NC(=O)c1ccccc1Br (stereo unspecified) | 3.82% | –
O=C(NC1CCN(Cc2ccccc2)CC1)c1ccc(Cn2c(=O)c3ccccc3n(Cc3cccc(F)c3)c2=O)cc1 | 0.0275% | –
Cc1ccc(C(=O)CSc2nc(-c3ccccc3)nc3c2CCCC3)c(C)c1 | 2.13% | –

SMILES | activity change, positive = activation | Potency
COc1ccc(-c2noc(CSc3nc4ccc(C)cc4[nH]3)n2)cc1 | -46.7% | –
COc1ccc(CCNC(=O)CCc2c(C)nc3c(c(C)nn3-c3ccc(C)c(C)c3)c2C)c(OC)c1OC | 10.6% | –
COc1cc2c(=O)c(S(=O)(=O)c3ccc(C(C)C)cc3)cn(Cc3ccccc3C)c2cc1OC | -15.4% | –
O=C(C(=O)N1CCc2ccccc2C1)N1CCc2ccccc2C1 | 10.9% | –
O=C(Nc1ccc(S(=O)(=O)N2CCCCC2)cc1)c1cnccn1 | -45.6% | –
O=C(Nc1nc2ccc(F)cc2s1)c1nc(SCc2ccccc2F)ncc1Cl | 3.21% | –
COc1ccc(N(CC(=O)NCCc2ccc(Cl)cc2)S(=O)(=O)c2c(C)nn(C)c2C)cc1 | -15.5% | –
O=C(Nc1ccc(Cl)cn1)c1cnn2cccnc12 | – | 11.2 µM (active)
COc1ccc(N2CCN(C(=O)C3CCCN(C(=O)c4cc5sccc5n4C)C3)CC2)cc1 (stereo unspecified) | -34.1% | –
Cc1ccc(N/C=C/C(=O)c2ccccc2)cc1C | – | 2.51 µM (active)
Nc1nnc(SCC(=O)Nc2ccc3nc(SCC(=O)Nc4ccccc4)sc3c2)s1 | -3.96% | –
O=c1c(-c2ccccc2)coc2c(CN3CCOCC3)c(O)ccc12 | -18.2% | –
COc1c(C)c2c(c(O)c1C/C=C(\C)CCC(=O)O)C(=O)OC2 | – | 501 nM (active) and 631 nM (active) and 398 nM (active)
Cc1ccc(Cl)cc1NC(=O)C(C)n1nnc2sc(-c3ccccc3)cc2c1=O (stereo unspecified) | 1.18% | –
Cc1ccc(NC(=O)CN2C(=O)C(c3ccc(F)cc3)=NC23CCCCCC3)c(C)c1 | 22.3% | –
COc1ccccc1-c1nnc(NC(=O)c2cccc(N3C(=O)CCC3=O)c2)o1 | 2.48% | –
Cc1cc(=O)oc(C)c1C(=O)N1CCCCC1 | -19% | –
Cc1cc(-c2ccccc2)n2nc(-c3ccccc3)cc2n1 | -3.97% | –
Cc1ccc(-n2c(=O)c3cccnc3n2CC(=O)NCc2ccc(F)cc2)cc1C | -1.87% | –
Cc1cc2nn(-c3ccc(Cl)cc3)nc2cc1NC(=O)C(C)C | -8.91% | –
Cc1cccc(CSc2nc3ccncc3n2CC(=O)N(C)C2CCCCC2)c1 | 3.04% | –
COc1ccc(CNC(=O)c2cc3c(=O)[nH]c4ccc(C)cc4c3s2)c(OC)c1 | 2.14% | –
CCC(=O)Nc1cccc(NC(=O)c2cccnc2)c1 | -15.2% | –
CO[C@@]12[C@@H](COC(N)=O)C3=C(C(=O)C(C)=C(N)C3=O)N1C[C@@H]1N[C@@H]12 | -77.1% | –
Cc1ccc(OCCn2c(CNc3ccccc3C)nc3ccccc32)cc1 | 4.39% | –
Cc1ccc(S(=O)(=O)N(NC2=NS(=O)(=O)c3ccccc32)C(=O)c2ccccc2)cc1 | -33.5% | –

SMILES | activity change, positive = activation | Potency
CCc1cc2c(cc3c(=O)n(CC(=O)NCCc4ccc(OC)c(OC)c4)ncn32)s1 | -1.71% | –
COc1ccc(OCC(=O)NNC(=O)c2cccc(C)c2)cc1 | -31.7% | –
Cc1ccc(-n2nc(C)c(/C=N/NC(=O)c3cccs3)c2Cl)cc1 | 20.2% | –
COc1ccc2nc(NC(=O)c3ccc(Br)s3)sc2c1 | – | 11.2 µM (active)
O=C(/C=C/c1cnc2ccccc2n1)NC1CCCCCC1 | – | 11.2 µM (active)
Cc1cccc(C(=O)N2CCCN(C(=O)c3cccc(C)c3)CC2)c1 | -9.38% | –
Cc1ccc(-c2nnc(SC(C)C#N)n2N)cc1 (stereo unspecified) | 5.91% | –
Cc1ccccc1NC(=O)c1cc2c([nH]c1=O)CC(C)(C)CC2=O | 14.6% | –
CN(C)CCN=c1cc(-c2ccccc2)oc2ccc(Cl)cc12 | – | 15.8 µM (active)
Cc1nn(C)cc1CNC(=O)Nc1ccc(Cl)cc1 | – | 15.8 µM (active)
CCN(CC)c1cc(NC2CCCCC2)c2c3c(onc13)-c1ccccc1C2=O | -17.3% | –
CCOc1ccc(C(=O)c2cn(Cc3ccc(F)cc3)c3ccc(F)cc3c2=O)cc1 | -2.97% | –
COc1ccc(CNC(=O)Cc2coc3ccc(C(C)C)cc23)cc1 | -4.8% | –
Cc1ccc(C(=O)COc2cccc(NC(=O)c3ccco3)c2)cc1 | -40.6% | –
CCOC(=O)c1ccc(NC(=O)C2CC(=O)NC(=Nc3ccc(C)c(C)c3)S2)cc1 (stereo unspecified) | -9.52% | –
CCCSc1ncc(Cl)c(C(=O)Nc2sc3c(c2C(=O)NCCOC)CCCC3)n1 | -0.192% | –
Cc1ccc(C)c(CN2C(=O)c3ccccc3S(=O)c3ccc(C(=O)N4CCOCC4)cc32)c1 (stereo unspecified) | -1.41% | –
Cc1ccc(Cl)cc1N(C)C(=O)Cn1nc(Cc2cccnc2)c2ccccc2c1=O | -1.29% | –
Cc1nnc(NCc2ccccc2)c2c1nnn2Cc1ccc(F)cc1 | -3.87% | –
N#C/C(=C\c1ccccc1F)c1nc2ccccc2c(=O)[nH]1 | -1.96% | –
CCOc1ccc2nc(N3CCC(C(=O)Nc4cc(C)ccc4C)CC3)sc2c1 | 4.51% | –
COc1ccccc1-c1nnc(SCC(=O)Nc2cc(C)on2)o1 | -3.86% | –
COc1ccc(N=Cc2c(O)[nH]c3ccccc23)cc1OC | – | 14.1 µM (active)
O=C(Nc1ccccc1)c1ccccc1NC(=O)C(F)(F)F | – | 10 µM (active)
Cc1cc(NC(=O)C2CCC(CNS(=O)(=O)c3ccc(Br)s3)CC2)ccc1Br (stereo unspecified) | -18.2% | –
Cn1c(=O)c2sccc2n2c(CCC(=O)NCc3ccccc3Cl)nnc12 | 1.76% | –

SMILES | activity change, positive = activation | Potency
O=C(CSc1nnc(Nc2ccccc2)s1)Nc1cccnc1Cl | 5.82% | –
O=C(CCS(=O)(=O)c1cc(Br)cc2c1N(C(=O)C1CC1)CC2)Nc1ccc(C(F)(F)F)cc1 | 1.62% | –
CC(C)Nc1nnc(SCC(=O)c2c[nH]c3ccccc23)s1 | -12.7% [at 1.84 µM] | –
Cc1ccc(NC(=O)c2csc3c2CCCC3)cc1 | – | 4.47 µM (active)
Cc1nc2cc(NCc3cccs3)ccc2n1C | – | 7.94 µM (active)
Cc1ccc2nc(/C(C#N)=C/c3ccc(-c4ccc(C(=O)OC(C)C)cc4)o3)[nH]c2c1 | – | 11.2 µM (active)
Cc1ccc(Cn2c(CCCNC(=O)C3CCCCC3)nc3ccccc32)cc1 | -19.1% | –
COc1ccc(C)cc1N(CC(=O)N1CCC(C)CC1)S(=O)(=O)c1ccc(C)cc1 | -6.31% | –
COc1ccc(CCNC(=O)c2cc(=O)c3c(C)cc(C)cc3o2)cc1OC | 3.1% | –
COc1ccc(CNC(=O)Cn2nnc(-c3ccc(S(C)(=O)=O)cc3)n2)cc1 | -2.53% | –
Cc1ccc(-n2ncc3c(Nc4cccc(C(=O)O)c4)ncnc32)cc1 | – | 14.1 µM (active) and 11.2 µM (active)
COc1cc2nc(NCC(C)c3ccccc3)n3nc(-c4ccccc4)nc3c2cc1OC (stereo unspecified) | 23.7% | –
COc1cccc(C(=O)N(Cc2cccc(Cl)c2)Cc2ccco2)c1 | -32% | –
CCN(C(=O)Cn1cc(S(=O)(=O)N2CCN(c3ccccc3F)CC2)c2ccccc2c1=O)c1ccc(C)c(C)c1 | 7.16% | –
CCS(=O)(=O)c1ccc2oc(SCC(=O)N3c4ccccc4CC3C)nc2c1 (stereo unspecified) | -17.6% | –
Nc1nonc1C(=O)NCCc1ccccc1 | -21% | –
COCn1c(COc2ccccc2)nc2ccccc21 | – | 12.6 µM (active)
COc1ccccc1-c1cc2nc(C)c(CCC(=O)O)c(C)n2n1 | -22% | –
O=C(NCCOc1ccccc1)c1ccccc1 | – | 12.6 µM (active)
O=C(Nc1nncs1)c1ccccc1NS(=O)(=O)c1cccs1 | -4.37% | –
O=C(Cn1nc(C(F)(F)F)c2c1CCCC2)Nc1ccc(Cl)cc1 | -4.3% | –
O=c1[nH]c2cc(Br)ccc2n2cccc12 | 22.8% | –
O=C(Nc1ccccc1)c1cccnc1Nc1ccccc1 | -22.9% | –
